Screens deposited in PubChem BioAssay by National Center for Advancing Translational Sciences (NCATS).
Mito fusion act: blocks mitochondrial division or promotes mitochondrial fusion; S. cerevisiae fusion-defective mutant growth rescue, CellTiterGlo 48 h; Potency, µM (series often up to 46.1 µM), actives largely listed as activators; actives 0.23% (n = 320,000); also: nearly all actives have a fitted effect of over 45% in size
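Temperature-sensitive fusion-defective S. cerevisiae (e.g. fzo1-1, mgm1-5) were grown with compound in YPEG medium (3% ethanol, 3% glycerol) for 48 hours at 37C. Growth rescue was measured as viability by CellTiterGlo luminescence after 10 minutes at ambient.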
TrxR1 inh: rat TrxR1 inhibition; O89049; recombinant rTrxR1, NADPH fluorescence consumption, selenite substrate; Potency, µM (doses to about 114 µM), actives largely listed as inhibitors; actives 1% (n = 390,000); AID 588453; also: nearly all actives have a fitted effect of over 65% in size
Target sequence (O89049 whole entry, looked up): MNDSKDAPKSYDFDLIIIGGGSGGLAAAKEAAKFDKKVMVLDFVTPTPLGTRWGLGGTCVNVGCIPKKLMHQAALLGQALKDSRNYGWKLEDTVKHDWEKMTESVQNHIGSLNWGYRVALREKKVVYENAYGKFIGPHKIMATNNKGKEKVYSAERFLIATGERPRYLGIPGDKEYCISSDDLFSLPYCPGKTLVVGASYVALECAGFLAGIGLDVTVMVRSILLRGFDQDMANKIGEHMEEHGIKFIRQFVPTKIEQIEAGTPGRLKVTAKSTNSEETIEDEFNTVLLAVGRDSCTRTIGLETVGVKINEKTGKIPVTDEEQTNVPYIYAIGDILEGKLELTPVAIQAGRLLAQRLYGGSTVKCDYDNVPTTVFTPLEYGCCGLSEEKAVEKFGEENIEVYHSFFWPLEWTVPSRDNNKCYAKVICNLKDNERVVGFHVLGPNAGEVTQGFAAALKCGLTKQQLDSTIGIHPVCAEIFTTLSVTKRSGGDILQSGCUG
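Rat TrxR1 (90 nM in the dispensed reagent) was pre-reduced with 400 uM NADPH for 5 min at room temperature, then incubated with compound for 15 min. After 400 uM selenite was added, NADPH fluorescence (Ex 340/Em 450 nm) was followed for 8 min.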
A549 tox: counter-screen for Nrf2 inhibitors: cytotoxicity in A549 cells; A549 ARE-Fluc cells, CellTiter-Fluor viability, 18-24 h; Potency, µM (highest dose often 46 µM), usual class: inhibitors; actives 0.16% (n = 390,000); AID 504648
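Cytotoxicity counterscreen: CellTiter-Fluor fluorescence was measured in A549 ARE_Fluc cells after 18-24 h of compound exposure in a concentration series. The subsequent BugLite luminescent read reports ARE-luciferase activity.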
Nrf2 inh: Nrf2 pathway inhibition; Potency, µM (titrated, usually from 46 µM), actives largely listed as inhibitors; A549 ARE-Fluc reporter, luciferase luminescence, 18-24 h; AID 504444; actives 2.1% (n = 360,000); also: nearly all actives have a fitted effect of over 60% in size
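Two sequential reads on A549 ARE_Fluc cells exposed to compound for 18-24 h: a CellTiter-Fluor fluorescence read for viability, then a luciferase luminescence read for Nrf2/ARE activity.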
IDH1 R132H inh: blocks human mutant IDH1 R132H enzyme; O75874; actives 0.093% (n = 390,000); IDH1-R132H enzyme, NADPH consumption, diaphorase/resazurin fluorescence; AID 602179; Potency, µM (series often up to 76.6 µM), hits mostly inhibitors; also: nearly all actives have a fitted effect of over 65% in size
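IDH1-R132H (0.5 ug/mL) preincubated 30 min with compound, then NADPH (0.016 mM) and alpha-KG (2 mM) added; 80 min at RT, pH 7.5. Remaining NADPH coupled via diaphorase/resazurin to fluorescence (540/590 nm); concentration-response curves normalized to no-enzyme control.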
TrxR1 substrate: substrates of rat thioredoxin reductase 1; Potency, µM (top dose mostly 114 µM); actives 0.01% (n = 390,000); AID 588456; purified TrxR1 substrate turnover, NADPH consumption readout; O89049; also: nearly all actives have a fitted effect of over 50% in size
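Rat TrxR1, dispensed at 90 nM, was prereduced with 400 uM NADPH (final) for 5 min at ~22 deg C, then incubated with compound 15 min before 400 uM selenite. A first-read NADPH fluorescence drop versus no-compound background flagged substrates.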
Each line names hits and unclear results; the compound was inactive in the other large screens. An excerpt weighted towards active compounds, which were near 3.1% of everything screened. Calls follow the shape of the dose curve; as a rule, active = well fitted curve in the direction sought with a large enough effect; inconclusive = small, poorly fitted or top-dose-only effect, or another doubt; inactive = no such curve, though single readings can be large; an effect the other way counts as inactive or inconclusive.

O=C(C1CCN(c2ncnc3c2nc2n3CCCCC2)CC1)N1CCN(c2cccc(Cl)c2)CC1	Nrf2 inh inconclusive
Cc1ccc(S(=O)(=O)N/N=C/c2ccc(O)c(O)c2)cc1[N+](=O)[O-]	TrxR1 inh 11.2µM
COc1ccc(Cl)cc1NC(=O)CSC1=NN2CCCC(=O)N=C2S1	Nrf2 inh 23.1µM
N#CC(Sc1ccccn1)c1ccc(Cl)cc1 (stereo unspecified)	Mito fusion act inconclusive, Nrf2 inh 13µM
COCC(=O)Nc1nc2n(n1)C(c1ccc(Cl)cc1)CC(c1ccc(OC)cc1)N2 (stereo unspecified)	TrxR1 inh 18µM, Nrf2 inh inconclusive
O=[N+]([O-])c1ccc(/C=N/NC(=S)Nc2ccccc2)o1	TrxR1 inh 17.8µM
CCCc1cc(C(=O)Nc2c(C)nn(Cc3ccc(C)cc3)c2C)no1	Nrf2 inh inconclusive (no result: Mito fusion act)
COc1ccccc1/C=C/C(=O)c1c2c(c(C)[nH]c1=O)CCCC2	TrxR1 inh inconclusive, A549 tox inconclusive, Nrf2 inh 16.4µM
CN1CCN(C(=O)c2ccc3c(c2)N(Cc2c(F)cccc2Cl)C(=O)c2ccccc2S3)CC1	none (no result: Mito fusion act)
CCOC(=O)c1c(NC(NC(C)=O)C(Cl)(Cl)Cl)sc2c1CCCC2 (stereo unspecified)	Mito fusion act inconclusive, Nrf2 inh inconclusive
CCC[C@H]1COCCS(=O)(=O)N1Cc1ccc(F)cc1	none (no result: Mito fusion act, A549 tox, Nrf2 inh, IDH1 R132H inh)
O=c1c2ccccc2nc(SCc2nnc(-c3ccccc3Br)o2)n1-c1ccccc1	Nrf2 inh 10µM
O=c1[nH]c(CN2CCN(c3ncccn3)CC2)nc2c(Br)cc(Br)cc12	none
Cc1ccc(Nc2c(-c3ccc(C)o3)nc3cccc(C)n23)cc1	none (no result: Mito fusion act)
CCc1cccc(-n2nnc(-c3nc(-c4ccccc4Cl)no3)c2N)c1	none (no result: Mito fusion act)
Cc1cc[n+](CC[n+]2ccc(C)cc2)cc1	none
COc1cccc(S(=O)(=O)N2CCN(S(=O)(=O)c3ccc4c(c3)OCCO4)CC2)c1	none (no result: Mito fusion act, TrxR1 inh, IDH1 R132H inh, TrxR1 substrate)
Cc1ccc2nc(NC(=O)CSCC(=O)OCC(=O)c3ccc(Br)cc3)sc2c1	Nrf2 inh 18µM
O=C(CCl)Nc1ccc(-c2ccccc2)cc1	TrxR1 inh 11µM, Nrf2 inh inconclusive
COc1ccc(-c2cc(C)no2)cc1S(=O)(=O)Nc1cccc(C(F)(F)F)c1	Nrf2 inh 18µM (no result: Mito fusion act)
CC1=C(C#N)C(=O)NC(=O)/C1=C\c1ccc(-c2ccc(C)cc2[N+](=O)[O-])o1	TrxR1 inh 15.8µM
CC(C)(C)OC(=O)NCCCCCNC(=O)c1nc[nH]c1C(=O)NCCCCCNC(=O)OC(C)(C)C	Nrf2 inh 13µM (no result: Mito fusion act)
CC1CCc2onc(C(=O)Nc3ccc(Cl)cc3)c2C1 (stereo unspecified)	none (no result: Mito fusion act)
COc1ccc(-c2cnc(C)o2)cc1S(=O)(=O)Nc1cccc(C(F)(F)F)c1	none (no result: Mito fusion act, Nrf2 inh)
C=CCSc1nnc(N2C(=O)C(O)=C(C(=O)c3ccco3)C2c2ccccc2F)s1 (stereo unspecified)	TrxR1 inh 50µM
COc1ccc(/C=C/C(=O)c2ccc([N+](=O)[O-])o2)cc1OC	TrxR1 inh 14.1µM, A549 tox inconclusive, IDH1 R132H inh inconclusive
COc1ccccc1NS(=O)(=O)c1ccc2oc(SCc3ccc(C#N)cc3)nc2c1	Nrf2 inh 16.4µM
O=C(/C=C1\NC2(CCCC2)Cc2ccccc21)C(=O)N/N=C/c1ccccc1O	A549 tox inconclusive, Nrf2 inh 15µM
COc1ccc(C2CC(c3ccccc3)Oc3c(C)ccc(C)c32)cc1 (stereo unspecified)	A549 tox inconclusive, Nrf2 inh inconclusive (no result: Mito fusion act, IDH1 R132H inh)
Cc1nc([N+](=O)[O-])c(Br)n1CC(=O)c1ccccc1	TrxR1 inh 11µM, A549 tox inconclusive (no result: Nrf2 inh)
COc1cccc(-c2nc(CS(=O)(=O)CC(=O)NC3CCCc4ccccc43)c(C)o2)c1 (stereo unspecified)	TrxR1 inh 10µM, Nrf2 inh inconclusive
COc1ccc(OC)c(/C=C2\SC(N3CCCC(C)C3)=NC2=O)c1 (stereo unspecified)	Mito fusion act 13µM
COc1ccc(-c2noc(CCC(=O)Nc3cccnc3)n2)cc1	none
Cc1ccccc1OCC(=O)Nc1ccc2c(c1)C(=O)c1ccccc1C2=O	Mito fusion act inconclusive, A549 tox inconclusive, Nrf2 inh 15µM
Cc1cc2c(s1)c1cnn(Cc3ccccc3Br)c(=O)c1n2C	none (no result: Mito fusion act, TrxR1 inh, IDH1 R132H inh, TrxR1 substrate)
Oc1ccc(CN2CCN(Cc3ccccc3)CC2)c2cccnc12	TrxR1 inh 14.1µM
COCC(=O)Nc1ncc(S(=O)(=O)c2ccc([N+](=O)[O-])cc2)s1	Nrf2 inh inconclusive
O=C(CNc1ccccc1)N/N=C/c1ccc([N+](=O)[O-])o1	A549 tox inconclusive, Nrf2 inh 18.4µM
Cn1c(=O)c2c(nc(Br)n2Cc2ccccc2Cl)n(C)c1=O	none (no result: Nrf2 inh)
O=C(Nc1ccc2c(c1)OCO2)N1CCN(c2ncc(C(F)(F)F)cc2Cl)CC1	Nrf2 inh 9.2µM
Cc1cc(Br)c2c(c1)/C(=C/C(=O)c1cccs1)C(=O)N2	none
Cc1cccc(NCc2nnc3n2CCCCC3)c1C	none (no result: Mito fusion act, Nrf2 inh)
COc1ccc(-c2cc(C)no2)cc1S(=O)(=O)NCc1ccco1	Nrf2 inh inconclusive (no result: Mito fusion act)
COc1ccc(C)cc1NC(=O)N1CCN(S(=O)(=O)c2ccc3c(ccn3C)c2)CC1	none (no result: Mito fusion act, Nrf2 inh)
CC(C)OC(=O)NC(C)(C)COC(=O)Nc1cccc(Cl)c1	Nrf2 inh 10.3µM
COc1cccc(C(=O)Nc2nc3nc(C)c(Cc4ccccc4)c(=O)n3[nH]2)c1	none (no result: Mito fusion act)
O=C(c1ccc2c(c1)OCCO2)N1CCN(c2ncc(C(F)(F)F)cc2Cl)CC1	Nrf2 inh inconclusive
Cc1nn(-c2ccc(F)cc2)c(-n2cccc2)c1C(=O)N1CCN(c2ccccc2F)CC1	none (no result: Mito fusion act)
O=C(Nc1ccc(Br)cc1F)c1ccc2nc(CCc3ccccc3)oc2c1	none (no result: Mito fusion act, Nrf2 inh)
CCOc1ccc(OCC)c(NS(=O)(=O)c2c(C(=O)N3CCC(C)CC3)c(C)n(C)c2C)c1	none (no result: Mito fusion act, Nrf2 inh)
Cc1nc2ccccc2c2oc(C(=O)Nc3ccc(C(C)C)cc3)cc12	A549 tox inconclusive, Nrf2 inh 14.6µM
C(=NN1CCCCCC1)c1ccc2ccccc2n1	Nrf2 inh 18µM (no result: Mito fusion act)
O=C(NCC(=O)N1CCN(Cc2ccccc2)CC1)c1ccc(Cl)cc1	Nrf2 inh 29.1µM
O=C(/C=C\c1ccc(-c2ccccc2)o1)c1ccccc1	TrxR1 inh 10µM, Nrf2 inh inconclusive
COc1ccc(OCCSc2nc3ccccc3c(=O)[nH]2)cc1	Nrf2 inh 4.1µM
Cc1ccc(NC(=O)NC(=O)CN2CCC(C(N)=O)CC2)c(C)c1	Nrf2 inh inconclusive
